Pol iota inh = DNA polymerase iota (human) inhibition. Q9UNA4. Pol iota fluorescent replication assay, 10 min. Potency, µM (highest dose often 115 µM), usual class: inhibitors. 390,000 compounds, 1% hits
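Pol iota at 10 nM preincubated 15 min with compounds at room temperature; reaction started with fluorescent substrate, 50 nM final. Fluorescence read kinetically at 0 and 10 min; buffer-only wells as negative control.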
FEN1 inh = blocks human flap endonuclease 1; P39748; 390,000 compounds, 0.35% hits; Recombinant FEN1 flap cleavage, fluorescence, 15 min; Potency, µM (highest dose often 114 µM), actives largely listed as inhibitors; note: nearly all actives have a fitted effect of over 65% in size
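FEN1 at 10 nM, compound pretreatment for 15 min (room temperature), 50 nM final substrate to initiate; endpoint reads at 0 and 15 min; DMSO-only plates used as vehicle background.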
WRN helicase inh = blocks human WRN helicase. WRN helicase unwinding, fluorescent forked duplex, kinetic. AID 651768. Potency, µM (series often up to 114 µM), usual class: inhibitors. 360,000 compounds, 0.46% hits. Q14191; note: nearly all actives have a fitted effect of over 55% in size
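Fluorescence dequenching readout, ex 525 nm/em 598 nm, kinetic mode: forked duplex DNA (100 nM final) with adjacent fluorophore and quencher unwound by WRN (20 nM final) with 2 mM ATP. Compound preincubation 15 min, room temperature.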
Pol eta inh-1 = blocks human DNA polymerase eta activity; Q9Y253; recombinant Pol eta, fluorescent DNA replication assay; Potency, µM (doses to about 114 µM), actives largely listed as inhibitors; 390,000 compounds, 1.2% hits; AID 588591
Target sequence (Q9Y253 whole entry, looked up): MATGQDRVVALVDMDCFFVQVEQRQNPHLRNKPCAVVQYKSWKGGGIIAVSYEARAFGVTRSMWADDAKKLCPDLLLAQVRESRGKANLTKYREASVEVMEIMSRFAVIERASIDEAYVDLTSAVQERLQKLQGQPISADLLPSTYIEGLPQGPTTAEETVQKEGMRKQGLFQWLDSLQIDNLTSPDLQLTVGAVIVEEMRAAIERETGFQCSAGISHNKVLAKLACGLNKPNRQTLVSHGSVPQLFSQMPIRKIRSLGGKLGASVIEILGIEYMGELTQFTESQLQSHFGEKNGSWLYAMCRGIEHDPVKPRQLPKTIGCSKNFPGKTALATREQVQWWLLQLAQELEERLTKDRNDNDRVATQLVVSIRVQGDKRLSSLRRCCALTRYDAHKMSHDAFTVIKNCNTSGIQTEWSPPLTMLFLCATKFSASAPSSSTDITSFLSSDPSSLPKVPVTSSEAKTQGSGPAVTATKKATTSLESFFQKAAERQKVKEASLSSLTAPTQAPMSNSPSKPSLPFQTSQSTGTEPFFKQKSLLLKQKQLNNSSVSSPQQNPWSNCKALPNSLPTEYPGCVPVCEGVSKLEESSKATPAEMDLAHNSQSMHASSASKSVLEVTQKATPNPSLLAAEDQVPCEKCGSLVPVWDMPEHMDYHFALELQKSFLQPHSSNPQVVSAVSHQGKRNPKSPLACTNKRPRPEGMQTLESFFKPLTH
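Pol eta (10 nM) was preincubated with compounds for 15 min at room temperature, after which fluorescent replication substrate (50 nM final) was added to start the reaction. Fluorescence was read kinetically at 0 and 10 min.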
Pol beta inh = inhibitors of human DNA polymerase beta; 340,000 compounds, 1.3% hits; Potency, µM (series often up to 114 µM), usual class: inhibitors; AID 485314; P06746; Pol beta primer extension/strand displacement, fluorescence kinetic
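Homogeneous kinetic assay of primer extension and strand displacement by 10 nM Pol beta, preincubated 15 min at room temperature with compound before 50 nM substrate (final) was added. Read at 0 and 10 min; four-parameter Hill fit.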
Pol kappa inh-1 = inhibitors of human DNA polymerase kappa; purified Pol kappa, fluorescent DNA synthesis assay, 10 min; 400,000 compounds, 0.53% hits; Q9UBT6; Potency, µM (doses to about 107 µM), actives largely listed as inhibitors
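Kinetic fluorescence screen: compound preincubated 15 min RT with 10 nM enzyme; 50 nM substrate (final) initiates; reads at 0/10 min.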
GALK inh confirm = confirmation of human galactokinase (GALK) inhibitors. shares compounds with Pol eta inh-1. purified GALK, Kinase-Glo ATP depletion luminescence. Potency, µM (series often up to 115 µM), usual class: inhibitors. 150 compounds, 70% hits. AID 2015
GALK redox cs = counter-screen for GALK inhibitors: redox cycling H2O2 generation | shares compounds with Pol eta inh-1 | Phenol red-HRP H2O2 redox cycling, absorbance 600 nm | Potency, µM (doses to about 115 µM), hits mostly inhibitors | 150 compounds, 40% hits | AID 2035
HEK293 tox = counter-screen for GALK inhibitors: HEK293 cell cytotoxicity; shares compounds with Pol eta inh-1; HEK-293 viability, ATP luminescence (CellTiter-Glo), 24/48 h; Potency, µM (highest dose often 46.1 µM), usual class: inhibitors; 170 compounds, 10% hits; AID 2547
Pol kappa inh-2 = Pol kappa (human) inhibition, cherry-pick confirmation; AID 720501; 920 compounds, 76% hits; shares compounds with Pol eta inh-1; purified Pol-kappa, fluorescent strand-displacement substrate; Potency, µM, usual class: inhibitors
Pol eta inh-2 = Pol eta (human) inhibition, cherry-pick confirmation | shares compounds with Pol eta inh-1 | AID 720502 | Pol eta primer extension, TAMRA/BHQ fluorescence, 10 min | 2,600 compounds, 64% hits | Potency, µM, most hits filed as inhibitors
Hits are given with their value; - = inactive; ? = inconclusive; . = no result given; [ ] = dose if it differs, or a comment. Shown are actives, neighbours in structure and some others; about 2.4% of the full set was active somewhere. Calls come from the whole dose curve; as a rule, active = well fitted curve in the direction sought with a large enough effect; inconclusive = small, poorly fitted or top-dose-only effect, or another doubt; inactive = no such curve, though single readings can be large; an effect the other way counts as inactive or inconclusive.

SMILES	Pol iota inh	FEN1 inh	WRN helicase inh	Pol eta inh-1	Pol beta inh	Pol kappa inh-1	Pol eta inh-2	others
CN(Cc1ccccc1)c1ccc2cc(S(=O)(=O)N3CCCCC3)ccc2n1	-	-	.	-	-	-	.
NC(=O)C1CCN(S(=O)(=O)c2ccc(N3CCCCS3(=O)=O)cc2)CC1	-	-	.	-	-	-	.
CCCCN(CCC(=O)O)c1ccc(/C=C/c2ccnc3ccccc23)cc1	-	-	.	.	.	-	.
O=C1c2cccc3cccc(c23)C(=O)N1CC1CCN(CC(O)COc2ccc3ccccc3c2)CC1 (stereo not drawn)	-	-	-	-	-	-	.
Cc1ccc(C)c(CN2C(=O)CSc3ccc(C(=O)NCCN4CCOCC4)cc32)c1	-	-	-	-	-	-	.	GALK inh confirm=-;GALK redox cs=-;HEK293 tox=-
COc1ccc(-n2c(C)cc(/C=C/c3nc(O)c([N+](=O)[O-])c(=O)[nH]3)c2C)cc1	?	?	-	20µM	-	50µM	?
O=C(O)c1cccc(-n2cccc2/C=C2/NC(=O)N(Cc3ccccc3F)C2=O)c1	32µM	-	-[11.6 µM]	20µM	10µM	?	?
CC(=O)NCCNc1ncnc2ccc(-c3ccccc3C(F)(F)F)cc12	.	.	.	.	.	-	.
CC1(C)N=C(Nc2nc3ccccc3o2)NC2=C1C(=O)CCC2	.	.	.	.	.	.	.	HEK293 tox=-
COC(=O)c1ccc(C)c(NC(=O)CSc2sc3c(O)cc(=O)[nH]c3c2C#N)c1	12.6µM	?	?	10µM	35.5µM	22.4µM	?	Pol kappa inh-2=?
Cc1cc(-c2n[nH]c(=S)n2/N=C/C=C/c2ccco2)n[nH]1	18µM	-	?	45µM	40µM	89µM	?
CC1(C)CC(=O)C2=C(C1)NC(Nc1nc3ccccc3o1)=NC2c1cccnc1 (stereo not drawn)	-	-	.	.	.	-	.	HEK293 tox=-
O=C(O)c1cc(N/N=C2/CC(c3ccccc3)Oc3ccccc32)ccc1Cl (stereo not drawn)	?	-	?	20µM	40µM	?	60
CC1(C)CC(=O)C2=C(C1)NC(Nc1nc3ccccc3o1)=NC2c1ccccc1 (stereo not drawn)	-	-	.	.	.	-	.	HEK293 tox=-
O=C(Sc1cccc2cccnc12)c1ccc(F)cc1	.	.	.	.	-	.	.
CCOC(=O)c1cc(-c2ccccc2)n(CCCC(=O)Nc2cc(C)ccc2OC)c1C	-	-	.	-	-	-	.
O=c1[nH]c(/C=C\c2ccc(O)c(O)c2)nc(O)c1[N+](=O)[O-]	?	?	?	?	25µM	?	76	Pol kappa inh-2=17
CS(=O)(=O)c1ccc(C(=O)OC2CCOC2=O)cc1[N+](=O)[O-] (stereo not drawn)	?	-	-	20µM	?	-	37.9
CC(C)COC(=O)c1cc(-c2ccc(/C=N/n3cnnc3)o2)ccc1Cl	-	-	-	-	?	-	.
Cc1cc(C)cc(-n2ccn(Cc3ccc(F)cc3)c(=O)c2=O)c1	-	-	.	-	-	-	.
COC(=O)CSc1nc(N)c(C#N)c(-c2ccco2)c1C#N	-	-	-	?	-	-	.
O=C(CN1C(=O)C2(SCC(=O)N2c2cccc(Cl)c2)c2ccccc21)NC1CCCCC1 (stereo not drawn)	-	-	.	-	-	-	.
CN(C)S(=O)(=O)c1cccc(NC(=O)COC(=O)/C=C/c2ccco2)c1	-	-	-	?	32µM	-	?
O=C(O)CCCCCn1c(SCC(=O)c2ccc(O)c(O)c2)nc2ccsc2c1=O	?	-	?	2.8µM	40µM	?	17	Pol kappa inh-2=7.5
CCCCn1c(=O)c2oc3ccccc3c2n(Cc2ccc(OC)cc2)c1=O	-	-	.	-	-	-	.
CCC1=NN2C(=N)/C(=C\c3cccn3-c3c(C)cccc3C)C(=O)N=C2S1	-	-	-	-	-	-	.
COC1=C(N)C(=O)c2nc(-c3nc(C(=O)O)c(C)c(-c4ccc(OC)c(OC)c4O)c3N)ccc2C1=O	0.891µM	3.98µM	?	3.55µM	10µM	50.1µM	.	GALK inh confirm=?;GALK redox cs=0.943µM;HEK293 tox=0.0125µM
COC(=O)C(Cc1ccccc1)NS(=O)(=O)c1cc(Br)ccc1Br (stereo not drawn)	-	-	.	.	.	-	.
O=C(Nc1ccc2c(c1)N(C1CCCC1)C(=O)c1ccccc1S2)c1ccc(F)cc1	-	-	.	-	-	-	.

Screening data: PubChem BioAssay, National Center for Advancing Translational Sciences (NCATS)
